Source: PubChem BioAssay (NCATS)
Results filed as inconclusive are left out. Active and inactive are the calls of the source. Unless noted, the call rests on the fitted dose curve; in most records, active means well fitted curve in the direction sought with a large enough effect; inconclusive means small, poorly fitted or top-dose-only effect, or another doubt; inactive means no such curve, though single readings can be large; an effect the other way counts as inactive or inconclusive.

Key:
[1] = qHTS for Inhibitors of Cell Surface uPA Generation: Validation Assay (AID 493164);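 further: RAW 264.7 macrophage cells exposed to compound for 18 h; 0% is about no effect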
Summary of the method: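 ATP-Lite luminescence read-out: ATP remains high when uPA activity-dependent LF translocation into the cytoplasm is blocked. RAW 264.7 cells, 18 h compound exposure at 37 C; 7-point titration, 2.45 nM to 38.3 uM final.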

[2] = molecular target: Galactokinase (Homo sapiens) (UniProt P51570); test: qHTS Validation Assay for Inhibitors of Human Galactokinase (GALK) (AID 493189); further: 0% is about no effect
Summary of the method: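 GALK (5 nM) with 35 uM ATP and 100 uM galactose in HEPES pH 8.0 with MgCl2, NaCl, DTT and BSA. Reaction ran 1 h at room temperature. Residual ATP read by Kinase-Glo Plus luminescence.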

[3] = molecular target: Peptidyl-prolyl cis-trans isomerase NIMA-interacting 1 (Homo sapiens) (UniProt Q13526); test: qHTS Validation Assay to Find Inhibitors of Pin1 (AID 504536; active means well fitted inhibition curve with a large enough effect in the polarisation, with a control signal flat, not every such curve was filed as active; the % refers to the polarisation;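 further: 0% = full Pin1 enzyme wells and -100% = no-enzyme wells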)
Summary of the method: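 Fluorescence polarization competition: compounds (titration) displace HiFluor-488-labeled Pin1-1b peptide from Pin1 (0.3 uM final) in pH 7.5 HEPES buffer with DTT, 10 min at room temperature; %Activity normalized to no-enzyme wells, curves fitted.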

[4] = molecular target: Phosphoglycerate kinase, glycosomal (Trypanosoma brucei brucei) (UniProt P07378); test: qHTS Validation Assay to Find Inhibitors of Phosphoglycerate Kinase (AID 504547);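 further: control wells lack PGK and mark full inhibition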
Summary of the method: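 Compounds are pinned into the substrate/PGK mixture, and GAPDH (100nM final) is added to start the reaction by producing 1,3-BPG. After 60 minutes at room temperature, Kinase-Glo Plus is added and luminescence is measured 10 minutes later.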

[5] = molecular target: phosphoglycerate mutase (Leishmania major) (UniProt Q4Q090); test: qHTS Validation Assay to Find Inhibitors of Phosphoglycerate Mutase (AID 504548); further: series mostly up to about 58 µM; on the % scale 0 is the no-effect control and ±100 the full control effect
Summary of the method: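 Lm PGAM at 1.25 nM final with substrate in 100 mM TEA pH 7.6, 5 mM MgCl2, 0.01% Tween-20; 45 min at room temperature. Kinase-GloPlus added, 10 min, end-point luminescence read.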

[6] = Inducers of the Endoplasmic Reticulum Stress Response (ERSR) in human glioma: Validation (AID 504836); further: 0% is about no effect
Summary of the method: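 Stably transfected U87-MG glioma cells carrying a GRP78-based luciferase sensor; 16 h compound incubation. Luminescence end-point read 10 min after Bright-Glo addition at room temperature.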

[7] = molecular target: Ubiquitin carboxyl-terminal hydrolase 1 (Homo sapiens) (UniProt O94782); test: Inhibitors of USP1/UAF1: Pilot qHTS (AID 504865);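 further: rhodamine fluorescence freed from ubiquitin-rhodamine substrate followed over time; top concentration of the series differs between compounds; on the % scale 0 is the no-effect control and ±100 the full control effect; nearly all actives have a fitted effect of over 35% in size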
Summary of the method: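 USP1/UAF1 complex at 1 nM preincubated 15 min at room temperature with compound, then Ub-Rho substrate added at 150 nM final. Fluorescence (480/540 nm) read kinetically in 50 mM HEPES pH 7.8, 0.5 mM EDTA, 1 mM TCEP, 0.1 mg/ml BSA, 0.01% Tween-20.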

[8] = qHTS for Inhibitors of ATXN expression: Validation of Cytotoxic Assay (AID 588349); further: on the % scale 0 is the no-effect control and ±100 the full control effect
Summary of the method: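 Cytotoxicity counter-screen: ATP-based luminescent viability (CellTiter Glo) after 72 hr exposure of HEK293 cells to a compound titration at 37 degrees C.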

[9] = qHTS for Inhibitors of ATXN expression: Validation (AID 588378); further: series mostly up to about 57 µM; on the % scale 0 is the no-effect control and ±100 the full control effect; nearly all actives have a fitted effect of over 75% in size
Summary of the method: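 HEK293 cells carrying ATXN2-firefly luciferase reporter, treated with compound 24 h at 37 °C. Viability read first by CellTiter-Fluor (405/525 nm), then reporter expression by Bright-Glo luminescence; controls were a known ATXN2 expression inhibitor and a luciferase inhibitor.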

[10] = molecular target: Voltage-gated inwardly rectifying potassium channel KCNH2 (Homo sapiens) (UniProt Q12809); test: qHTS Assay for Small Molecule Inhibitors of the Human hERG Channel Activity (AID 588834);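 further: top concentration of the series differs between compounds; on the % scale 0 is the no-effect control and ±100 the full control effect; lower thallium flux fluorescence means stronger hERG block; nearly all actives have a fitted effect of over 50% in size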
Summary of the method: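 Thallium serves as surrogate for K+ influx through BacMam-delivered hERG in U2OS cells. Compounds are added for about 10 minutes after dye loading; stimulation buffer then starts flux, monitored kinetically on FDSS.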

[11] = molecular target: Glutaminase kidney isoform, mitochondrial (Homo sapiens) (UniProt O94925); test: qHTS for Inhibitors of Glutaminase (GLS): LOPAC Validation (AID 624146);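 further: glutamate product detected by oxidase and peroxidase coupled Amplex red fluorescence gain; series mostly up to about 46 µM; on the % scale 0 is the no-effect control and ±100 the full control effect; nearly all actives have a fitted effect of over 60% in size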
Summary of the method: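 Compounds were pin-transferred onto hKGA, after which L-glutamine (1 mM solution) and a detection mix of glutamate oxidase, HRP and Amplex Red were added. Initial and 30 min RT fluorescence reads were collected.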

[12] = qHTS of Trypanosoma Brucei Inhibitors: LOPAC Validation (AID 624147); further: 0% is about no effect
Summary of the method: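 Activity of T. brucei pyruvate kinase was followed by Kinase-Glo Plus luminescence after the enzyme reacted 45 min at room temperature with 130 uM ADP (final) and substrate. Test compounds were added before ADP at multiple concentrations.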

[13] = molecular target: Glucagon-like peptide 1 receptor (Homo sapiens) (UniProt P43220); test: qHTS of GLP-1 Receptor Agonists: LOPAC Validation (AID 624148);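 further: 0% is about no effect; higher luminescence signal means agonism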
Summary of the method: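 HEK293 cells stably co-expressing GLP-1R and a cAMP-responsive luciferase reporter, plated 12 hours before compound, then incubated 4-6 hr at 37 deg C. Luminescence read 12 min after detection reagent.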

[14] = qHTS of Nrf2 Activators: LOPAC Validation (AID 624149); further: 0% is about no effect
Summary of the method: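 Luciferase signal from ARE activation, read with Steady-Glo after 30 min at room temperature. Compounds were pin-transferred onto AREc32_Fluc cells (1000/well, OPTI-MEM/5% FBS, seeded overnight) and left 24 hr at 37 deg C.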

[15] = HTS Assay for Allosteric Antagonists of the Human D2 Dopamine Receptor: Hit Validation in HTRF (AID 624455);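 further: stable D1 dopamine receptor cell line scored for blocking the D1 response; on the % scale 0 is the no-effect control and ±100 the full control effect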
Summary of the method: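 Inhibition of the D1-mediated response was measured by HTRF. Cells used were a line stably expressing the D1 dopamine receptor.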

[16] = molecular target: Arylsulfatase A (Homo sapiens) (UniProt P15289); test: qHTS screen for enhancers of Arylsulfatase A (ASA1): LOPAC Validation Assay (AID 720538); further: 0% is about no effect
Summary of the method: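 SV40-transformed fibroblasts from an MLD patient (ASA-I179S) were treated with compound for 48 h at 37 C. They were then lysed with 0.5 mM pNCS substrate (final) for 14 h at room temperature and stopped with NaOH; signal read by fluorescence (Ex 525/Em 598 nm), with increase denoting enhanced activity.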

[17] = qHTS for compounds that reverse cellular toxicity of Amyloid beta (A-beta) peptide in yeast: LOPAC Validation Assay (AID 720559);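 further: plate controls were DMSO for no effect and equimolar ferric chloride plus clioquinol rescue for full effect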
Summary of the method: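 Yeast expressing toxic A-beta grown with pinned compounds at 30 C for 48 hr. Growth measured as absorbance at 600 nm; data normalized to DMSO and to an equimolar FeCl3/clioquinol mixture as positive control.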

[18] = qHTS for Activators of Parkin Expression: LOPAC Validation Assay (NLuc Reporter) (AID 720572)
Summary of the method: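 NLuc signal, read 10 min after reagent and following a prior FLuc read, is normalized to DMSO (0) and positive controls (100%). Cells: neuronal Parkin-promoter coincidence reporter line; compounds tested 7-point, 24 h, 37 C, 5% CO2.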

[19] = qHTS for Activators of Parkin Expression: LOPAC Validation Assay (FLuc Reporter) (AID 720573)
Summary of the method: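 Neuronal cell line stably expressing FLuc/NLuc coincidence reporter under the Parkin promoter, 1,500 cells/well, dosed 24 h after seeding in 7-point series for 24 h at 37 C. FLuc luminescence read; normalized to DMSO and positive control (100%).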

[20] = molecular target: T1, Hexokinase-4 (Homo sapiens) + Glucokinase regulatory protein (Homo sapiens) (UniProt P35557+Q14397); test: qHTS assay for inhibitors of recombinant human GCK-GKRP interaction: Diaphorase-coupled assay (AID 743205)
Summary of the method: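 Compounds pre-incubated 20 min with substrate, then 10 nM GST-GCK with 10 nM FLAG-GKRP added. GCK activity coupled via G6PDH and diaphorase to resorufin (5 mM glucose, 0.4 mM ATP, 0.15 mM NADP+, pH 7.6), read kinetically over 30 minutes at Ex 525/Em 590 nm.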

[21] = molecular target: T1, Hexokinase-4 (Homo sapiens) + Glucokinase regulatory protein (Homo sapiens); test: qHTS assay for inhibitors of recombinant human GCK-GKRP interaction: ADP-Glo assay (AID 743206);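 further: plate controls were DMSO plus enzyme for no effect and no enzyme for full effect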
Summary of the method: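 Pin-transferred compounds meet a 15 nM GST-GCK/15 nM FLAG-GKRP/2 uM S6P mix (dispense concentrations). ATP is then added to 0.4 mM final with 5 mM glucose, and the reaction runs 60 min at room temperature. ADP is quantified luminescently.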

[22] = molecular target: T1, Hexokinase-4 (Homo sapiens) + Glucokinase regulatory protein (Homo sapiens); test: qHTS assay for inhibitors of recombinant human GCK-GKRP interaction: HTRF assay (AID 743207);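 further: 0% = DMSO with GCK present and -100% = DMSO wells lacking GCK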
Summary of the method: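 HTRF binding of 5 nM GST-GCK and 5 nM FLAG-GKRP with 2 uM S6P in pH 7.1 Hepes buffer (MgCl2, KCl, DTT, Tween 20, BSA). Anti-FLAG XL665 and anti-GST donor added, 60 min at room temperature; 665/615 nm read, normalized to with- and without-GCK controls.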

[23] = qHTS Assay for Identifying Gametocytocidal Compounds (AID 743244);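 further: on the % scale 0 is the no-effect control and ±100 the full control effect; actives lower the fluorescent signal which means gametocytes are killed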; conditions: P. falciparum 3D7 stage III-V gametocytes, alamarBlue, 72 h; max response: hits give low values
Summary of the method: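 Using 20,000 stage III–V 3D7 gametocytes per well, compounds were incubated 72 h under 37 °C/5% CO2. Viability was then assessed by 24 h alamarBlue reduction, measured fluorometrically at 525/598 nm.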

[24] = Natriuretic polypeptide receptor (hNpr1) antagonism - Pilot counterscreen GloSensor control cell line (AID 1347045; calls by dose curve; further: series mostly up to about 38 µM; on the % scale 0 is the no-effect control and ±100 the full control effect)
Summary of the method: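 Control counterscreen: luciferase cGMP-biosensor HEK293 cells (no Npr1) received compound for 30 min at room temperature after GloSensor substrate loading. Luminescence was measured before and 20 min after soluble guanylyl cyclase activation by 50 uM nitroprusside.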

[25] = molecular target: Atrial natriuretic peptide receptor 1 (Homo sapiens) (UniProt P16066); test: Natriuretic polypeptide receptor (hNpr1) antagonism - Pilot screen (AID 1347049; calls by dose curve)
Summary of the method: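 cGMP-sensor HEK293/hNpr1 cells, 1500/well, plated overnight at 37C. 2% GloSensor reagent, 2 h RT. Compound (23 nL pin transfer) 30 min RT, baseline luminescence pre-read. 0.1 nM hNppA, 20 min RT, post-read.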

[26] = molecular target: Atrial natriuretic peptide receptor 2 (Homo sapiens) (UniProt P20594); test: Natriuretic polypeptide receptor (hNpr2) antagonism - Pilot subtype selectivity assay (AID 1347050; calls by dose curve; further: on the % scale 0 is the no-effect control and ±100 the full control effect)
Summary of the method: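 Luminescence from a genetically encoded cGMP luciferase biosensor in hNpr2-expressing HEK293 cells is read before and 20 min after adding 1 nM hNppC. Test compounds, in interplate 1:5 titrations, are added 30-50 min ahead of the agonist.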

[27] = molecular target: Parathyroid hormone/parathyroid hormone-related peptide receptor (Homo sapiens) (UniProt Q03431); test: qHTS for PTHR1 Agonists: Optimization Screen against the NCGC LOPAC library (AID 1347079);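 further: GloSensor cAMP luminescence in HEK-293 GP2 cells expressing human PTHR1 with IBMX; 0% is about no effect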
Summary of the method: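 HEK-293 GP2 cells, PTHR1 + GloSensor cAMP; 3000 cells/well, o/n. Luciferin + IBMX 0.5mM each (stock), 1 hr 37C. Cpd titration, 1 hr 37C. Lum after 15 min RT. Ctrl M-PTH(1-15) top 10uM.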

[28] = qHTS for Inhibitors of the Functional Ribonucleoprotein Complex (vRNP) of Lassa (LASV) Arenavirus: LASV Primary Screen - GLuc reporter signal (AID 1347082; calls by dose curve; tested in HEK293 reporter line; further: series mostly up to about 57 µM; on the % scale 0 is the no-effect control and ±100 the full control effect; nearly all actives have a fitted effect of over 60% in size)
[29] = qHTS for Inhibitors of the Functional Ribonucleoprotein Complex (vRNP) of Lassa (LASV) Arenavirus: Viability assay - alamar blue signal for LASV Primary Screen (AID 1347083; calls by dose curve; tested in HEK293 reporter line; further: series mostly up to about 57 µM; on the % scale 0 is the no-effect control and ±100 the full control effect; nearly all actives have a fitted effect of over 80% in size)
[30] = qHTS for Inhibitors of the Functional Ribonucleoprotein Complex (vRNP) of Lymphocytic Choriomeningitis Arenaviruses (LCMV): Viability assay - alamar blue signal for LCMV Primary Screen (AID 1347085; calls by dose curve; tested in HEK293 reporter line; further: series mostly up to about 57 µM; on the % scale 0 is the no-effect control and ±100 the full control effect; nearly all actives have a fitted effect of over 80% in size)
[31] = molecular target: Lysine-specific demethylase 5B (Homo sapiens) (UniProt Q9UGL1); test: Optimization screen for KDM5B Histone Demethylases FDH coupled qHTS against the LOPAC library (AID 1347166); further: 0% is about no effect
Summary of the method: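 KDM5BDeltaAP (200nM final) in 50mM HEPES pH 7.5, 0.01% Tween-20 was preincubated with compound for 10 min at room temperature. A substrate mix of 12.5uM H3K4Me3, 25uM a-ketoglutarate, ascorbate, Fe2+, NAD+ and formaldehyde dehydrogenase was then added. NADH fluorescence (340/450 nm) was read initially and after 30 min.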

[32] = Validation qHTS assay for inhibitors of Activation Induced Cytidine Deaminase (AID): UDG Counterscreen signal (AID 1347427); further: 0% is about no effect
Summary of the method: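 Fluorescence at 560 nm excitation, 665 nm emission reports UDG signal after 250 mM NaOH (2x) addition and 30 min. Enzymes (AID 1 uM, UDG 2 U/mL, at 4/3x) preincubated 10 min with compound, then 4 h with 4x 250 nM DJC20/DJC23 substrate at room temperature.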

[33] = molecular target: Single-stranded DNA cytosine deaminase (Homo sapiens) (UniProt Q9GZX7); test: Validation qHTS assay for inhibitors of Activation Induced Cytidine Deaminase (AID): AID signal (AID 1347429); further: on the % scale 0 is the no-effect control and ±100 the full control effect
Summary of the method: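 Compounds (final up to 114 uM) preincubated with AID plus UDG; 250 nM DJC20/DJC23 substrate mix (4x stock) added, 4 hr at room temperature, then NaOH, 30 min. Read 1 fluorescence at 540 nm excitation, 590 nm emission.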

[34] = Primary qHTS for inhibitors of La Crosse Virus (LACV) - induced cell death in SH-SY5Y cells (AID 1508616);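 further: top concentration of the series differs between compounds; 0% = infected DMSO wells and 100% = uninfected DMSO wells; higher means more rescue of cells from virus-induced death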
Summary of the method: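 Rescue of virus-induced death was read as ATPLite luminescence after 6 days at 37C, scaled between DMSO wells with LACV and without virus. Cells were SH-SY5Y, 6000/well, infected at 0.01 MOI after compound addition.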

[35] = Primary qHTS for small molecule stabilizers of the endoplasmic reticulum resident proteome: Secreted ER Calcium Modulated Protein (SERCaMP) assay (AID 1508630); further: on the % scale 0 is the no-effect control and ±100 the full control effect
Summary of the method: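 The SH-SY5Y reporter protocol was run at 3 concentrations up to 38.3 uM (primary) or 11 concentrations (follow-up): 16 h compound, 100 nM thapsigargin for 4 h, then extracellular luciferase luminescence.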

T1 sequence (P35557 whole entry, looked up): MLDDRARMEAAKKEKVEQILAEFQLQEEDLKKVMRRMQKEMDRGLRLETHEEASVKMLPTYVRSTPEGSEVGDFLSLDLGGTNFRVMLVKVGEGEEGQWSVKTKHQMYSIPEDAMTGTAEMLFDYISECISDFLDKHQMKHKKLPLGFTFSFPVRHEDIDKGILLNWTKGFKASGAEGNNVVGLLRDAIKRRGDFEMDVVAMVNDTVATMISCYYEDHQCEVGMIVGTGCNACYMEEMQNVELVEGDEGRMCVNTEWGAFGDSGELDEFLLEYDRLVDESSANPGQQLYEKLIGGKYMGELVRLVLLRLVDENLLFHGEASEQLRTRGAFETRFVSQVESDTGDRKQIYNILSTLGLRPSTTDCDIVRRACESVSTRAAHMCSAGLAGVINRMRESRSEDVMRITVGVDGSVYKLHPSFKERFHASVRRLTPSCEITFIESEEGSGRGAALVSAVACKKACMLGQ
T1 sequence (Q14397 whole entry, looked up): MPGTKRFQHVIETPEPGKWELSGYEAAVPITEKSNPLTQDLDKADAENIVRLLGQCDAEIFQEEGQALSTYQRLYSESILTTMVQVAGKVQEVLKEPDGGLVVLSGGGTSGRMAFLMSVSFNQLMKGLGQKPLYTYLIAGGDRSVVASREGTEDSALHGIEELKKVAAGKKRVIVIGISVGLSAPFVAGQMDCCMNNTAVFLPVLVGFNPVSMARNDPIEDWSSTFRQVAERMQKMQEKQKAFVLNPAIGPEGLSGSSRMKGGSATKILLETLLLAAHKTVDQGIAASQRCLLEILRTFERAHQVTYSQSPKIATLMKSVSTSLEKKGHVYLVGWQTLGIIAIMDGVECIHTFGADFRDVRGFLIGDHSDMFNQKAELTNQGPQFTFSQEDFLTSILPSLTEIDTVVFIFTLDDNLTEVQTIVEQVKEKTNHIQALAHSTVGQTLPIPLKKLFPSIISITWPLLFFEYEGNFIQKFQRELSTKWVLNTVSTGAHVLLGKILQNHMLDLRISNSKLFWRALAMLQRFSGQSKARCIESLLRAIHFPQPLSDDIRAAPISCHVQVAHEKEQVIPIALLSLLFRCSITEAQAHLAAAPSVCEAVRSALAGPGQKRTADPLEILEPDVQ
Chain of Ubiquitin carboxyl-terminal hydrolase 1 (Homo sapiens) (O94782 whole entry, looked up): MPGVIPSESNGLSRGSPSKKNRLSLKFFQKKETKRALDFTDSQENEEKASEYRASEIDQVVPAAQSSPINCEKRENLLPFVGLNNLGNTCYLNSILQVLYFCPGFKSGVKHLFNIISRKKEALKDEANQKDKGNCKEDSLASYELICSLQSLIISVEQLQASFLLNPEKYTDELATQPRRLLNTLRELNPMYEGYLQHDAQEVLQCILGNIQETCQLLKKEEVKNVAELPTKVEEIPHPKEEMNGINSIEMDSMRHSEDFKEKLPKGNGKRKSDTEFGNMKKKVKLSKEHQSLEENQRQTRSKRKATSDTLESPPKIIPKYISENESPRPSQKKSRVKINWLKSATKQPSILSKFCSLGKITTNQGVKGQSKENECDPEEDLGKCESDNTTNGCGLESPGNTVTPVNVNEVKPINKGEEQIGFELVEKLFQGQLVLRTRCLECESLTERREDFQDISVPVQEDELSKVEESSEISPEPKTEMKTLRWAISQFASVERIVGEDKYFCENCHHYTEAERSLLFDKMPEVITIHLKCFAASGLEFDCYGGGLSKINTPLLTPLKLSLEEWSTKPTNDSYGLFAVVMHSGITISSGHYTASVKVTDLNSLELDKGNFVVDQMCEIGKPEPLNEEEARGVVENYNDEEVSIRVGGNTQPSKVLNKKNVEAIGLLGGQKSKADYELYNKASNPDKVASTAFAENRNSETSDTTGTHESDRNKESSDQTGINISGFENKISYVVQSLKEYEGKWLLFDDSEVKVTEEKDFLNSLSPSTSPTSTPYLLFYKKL
Chain of Lysine-specific demethylase 5B (Homo sapiens) (Q9UGL1 whole entry, looked up): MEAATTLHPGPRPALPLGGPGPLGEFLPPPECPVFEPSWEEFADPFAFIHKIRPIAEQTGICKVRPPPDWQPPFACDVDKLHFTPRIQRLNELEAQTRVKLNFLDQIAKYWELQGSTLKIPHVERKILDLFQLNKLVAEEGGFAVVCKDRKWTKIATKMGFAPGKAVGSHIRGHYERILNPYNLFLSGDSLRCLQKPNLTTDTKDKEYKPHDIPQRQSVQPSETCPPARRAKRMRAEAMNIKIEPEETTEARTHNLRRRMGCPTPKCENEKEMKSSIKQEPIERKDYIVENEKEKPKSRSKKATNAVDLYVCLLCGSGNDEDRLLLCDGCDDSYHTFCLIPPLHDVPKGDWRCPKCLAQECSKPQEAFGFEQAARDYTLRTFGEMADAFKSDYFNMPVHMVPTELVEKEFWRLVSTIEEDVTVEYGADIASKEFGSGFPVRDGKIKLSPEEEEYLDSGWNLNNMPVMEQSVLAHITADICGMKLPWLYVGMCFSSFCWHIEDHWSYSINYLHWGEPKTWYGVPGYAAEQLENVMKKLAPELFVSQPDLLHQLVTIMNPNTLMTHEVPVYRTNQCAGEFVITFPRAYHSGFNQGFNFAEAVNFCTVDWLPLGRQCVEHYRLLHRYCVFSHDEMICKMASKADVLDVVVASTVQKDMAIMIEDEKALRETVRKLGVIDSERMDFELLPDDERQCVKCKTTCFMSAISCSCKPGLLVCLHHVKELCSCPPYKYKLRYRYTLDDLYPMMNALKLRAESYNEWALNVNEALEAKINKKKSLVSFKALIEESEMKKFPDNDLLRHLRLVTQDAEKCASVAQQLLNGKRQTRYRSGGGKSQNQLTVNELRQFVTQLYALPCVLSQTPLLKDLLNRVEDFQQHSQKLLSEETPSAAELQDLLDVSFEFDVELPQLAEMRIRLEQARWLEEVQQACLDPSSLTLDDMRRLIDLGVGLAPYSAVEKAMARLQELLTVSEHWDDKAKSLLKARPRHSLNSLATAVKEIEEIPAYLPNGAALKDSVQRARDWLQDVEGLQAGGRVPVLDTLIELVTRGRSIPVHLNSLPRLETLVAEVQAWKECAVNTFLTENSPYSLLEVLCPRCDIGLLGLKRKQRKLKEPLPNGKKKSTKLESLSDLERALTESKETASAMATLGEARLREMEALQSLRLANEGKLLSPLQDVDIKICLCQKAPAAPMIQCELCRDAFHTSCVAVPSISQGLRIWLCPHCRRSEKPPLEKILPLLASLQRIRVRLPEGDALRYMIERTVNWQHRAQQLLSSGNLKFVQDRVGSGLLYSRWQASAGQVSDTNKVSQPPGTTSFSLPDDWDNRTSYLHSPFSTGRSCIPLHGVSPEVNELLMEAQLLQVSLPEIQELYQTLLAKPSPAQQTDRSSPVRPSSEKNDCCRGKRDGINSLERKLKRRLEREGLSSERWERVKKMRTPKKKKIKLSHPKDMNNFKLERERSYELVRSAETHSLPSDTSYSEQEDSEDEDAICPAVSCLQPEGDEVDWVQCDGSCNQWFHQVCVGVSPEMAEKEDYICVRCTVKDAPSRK
Chain of Single-stranded DNA cytosine deaminase (Homo sapiens) (Q9GZX7 whole entry, looked up): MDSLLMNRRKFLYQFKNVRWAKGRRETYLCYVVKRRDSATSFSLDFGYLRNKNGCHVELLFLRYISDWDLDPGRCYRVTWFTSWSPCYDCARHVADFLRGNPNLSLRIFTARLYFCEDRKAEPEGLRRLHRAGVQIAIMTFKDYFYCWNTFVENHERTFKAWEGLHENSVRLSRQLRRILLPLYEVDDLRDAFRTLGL
Chain of Peptidyl-prolyl cis-trans isomerase NIMA-interacting 1 (Homo sapiens) (Q13526 whole entry, looked up): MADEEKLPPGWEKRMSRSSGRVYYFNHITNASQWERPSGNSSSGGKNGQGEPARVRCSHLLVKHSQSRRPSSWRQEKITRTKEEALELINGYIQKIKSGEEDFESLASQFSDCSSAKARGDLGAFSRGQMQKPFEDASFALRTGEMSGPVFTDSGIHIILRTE
Chain of Parathyroid hormone/parathyroid hormone-related peptide receptor (Homo sapiens) (Q03431 whole entry, looked up): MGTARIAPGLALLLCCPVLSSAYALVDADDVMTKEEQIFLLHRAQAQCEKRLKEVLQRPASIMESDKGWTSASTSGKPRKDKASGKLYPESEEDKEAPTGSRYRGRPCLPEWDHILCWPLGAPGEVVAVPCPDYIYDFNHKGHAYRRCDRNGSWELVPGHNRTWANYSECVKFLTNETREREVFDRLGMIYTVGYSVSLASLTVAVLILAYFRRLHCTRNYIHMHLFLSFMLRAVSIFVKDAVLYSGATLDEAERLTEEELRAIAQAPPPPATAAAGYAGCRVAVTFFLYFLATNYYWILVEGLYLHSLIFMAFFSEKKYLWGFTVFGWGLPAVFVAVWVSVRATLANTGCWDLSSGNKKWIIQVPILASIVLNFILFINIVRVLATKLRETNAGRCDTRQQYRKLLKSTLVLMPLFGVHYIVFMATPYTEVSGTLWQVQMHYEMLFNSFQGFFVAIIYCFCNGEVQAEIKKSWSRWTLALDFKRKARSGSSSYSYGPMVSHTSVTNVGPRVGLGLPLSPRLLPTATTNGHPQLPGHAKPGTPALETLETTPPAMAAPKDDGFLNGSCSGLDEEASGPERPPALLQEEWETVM
Chain of phosphoglycerate mutase (Leishmania major) (Q4Q090 1-553): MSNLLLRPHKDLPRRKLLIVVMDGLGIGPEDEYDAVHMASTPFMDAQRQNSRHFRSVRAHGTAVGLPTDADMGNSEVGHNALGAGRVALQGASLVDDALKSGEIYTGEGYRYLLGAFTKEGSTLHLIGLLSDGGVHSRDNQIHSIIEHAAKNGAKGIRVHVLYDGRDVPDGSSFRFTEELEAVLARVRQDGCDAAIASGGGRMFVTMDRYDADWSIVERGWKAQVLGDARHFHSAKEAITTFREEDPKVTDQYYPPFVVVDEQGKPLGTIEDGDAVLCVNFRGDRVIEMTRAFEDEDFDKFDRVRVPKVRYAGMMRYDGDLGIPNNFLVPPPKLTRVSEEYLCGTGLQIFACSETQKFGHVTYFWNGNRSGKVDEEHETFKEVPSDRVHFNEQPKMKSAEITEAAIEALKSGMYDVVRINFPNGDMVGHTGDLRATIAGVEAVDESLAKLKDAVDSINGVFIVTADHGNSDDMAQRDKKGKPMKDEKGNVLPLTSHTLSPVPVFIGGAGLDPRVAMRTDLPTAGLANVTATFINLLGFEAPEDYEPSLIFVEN

O=[N+]([O-])c1ccc(O[C@@H]2O[C@H](CO)[C@@H](O)[C@H](O)[C@H]2F)c([N+](=O)[O-])c1
inactive: outcome [1] | outcome [2] | Potency [3] | Potency [4] | outcome [5] | outcome [6] | Potency [7] | outcome [8] | Potency [9] | Potency [10] | outcome [11] | outcome [12] | outcome [13] | outcome [14] | outcome [15] | Potency [16] | outcome [17] | outcome [18] | outcome [19] | outcome [20] | outcome [21] | outcome [22] | max response [23] 12.9% | outcome [24] | outcome [25] | outcome [26] | outcome [27] | Potency [28] | Potency [29] | Potency [30] | outcome [31] | outcome [32] | outcome [33] | outcome [34] | Potency [35]
